Hits are enriched below; roughly 8.2% of the tested compounds scored in any of these assays.
MCF10A rereplic = A quantitative high throughput screen for small molecules that induce DNA re-replication in MCF 10a normal breast cells; Potency, µM (series often up to 46.1 µM), without a hit: at the top dose activity, positive = re-replication, most hits filed as activators; AID 624296, 2012; MCF 10A DNA re-replication, Hoechst nuclear intensity, 48 h; 350,000 compounds, 2.9% hits; also: % of control where 0% means no effect; nearly all actives have a fitted effect of over 50% in size
SW480 rereplic = A quantitative high throughput screen for small molecules that induce DNA re-replication in SW480 colon adenocarcinoma cells; Potency, µM (titrated, usually from 46.1 µM), without a hit: at the highest dose re-replication activation, actives largely listed as activators; SW480 DNA re-replication, Hoechst DNA content imaging, 48 h; AID 624297, 2012; 340,000 compounds, 1.8% hits; also: % of control where 0% means no effect; nearly all actives have a fitted effect of over 55% in size
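First, 250 cells per well were seeded. Next, compound or vehicle (23 nL) was pinned in, plates sat 48 hr at 37 C. Finally Hoechst was added for 40 min before fluorescence scanning.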
KB-3-1 tox = qHTS assay for MDR1-selective chemotherapeutics: Primary screen using the parental adenocarcinoma cell KB-3-1; Potency, µM (series often up to 46.1 µM), usual class: cytotoxic; AID 1347075, 2019; KB-3-1 viability, CellTiter-Glo ATP luminescence, 72 h; 400,000 compounds, 1.4% hits; also: % is scaled to controls: 0 for no effect and ±100 for the full control effect; nearly all actives have a fitted effect of over 60% in size
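Cytotoxicity measured as CellTiter-Glo luminescence after 72 h at 37 C. Compound titrations were pinned onto drug-naive KB-3-1 parental adenocarcinoma cells grown in DMEM with 10% FBS, and normalized data fitted to concentration-response curves.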
ELG1 repair inh = qHTS screen for small molecules that inhibit ELG1-dependent DNA repair in human embryonic kidney (HEK293T) cells expressing luciferase-tagged ELG1; HEK293T ELG1-luciferase reporter, luminescence, 16 h; DNA damage induced by 5-fluorouridine; AID 504467, 2011; 330,000 compounds, 2.3% hits; Potency, µM (highest dose often 46.1 µM), inactives show top-dose activity change, negative = inhibition, actives largely listed as inhibitors; also: % is scaled to controls: 0 for no effect and ±100 for the full control effect; nearly all actives have a fitted effect of over 55% in size
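Overnight (16 hr) co-exposure of 2,000 cells/well to 5-fluorouridine and compound at 37 °C preceded detection. Luciferase was quantified via ONE-Glo luminescence; loss of signal denotes inhibition.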
KB-V1 cytotox = qHTS assay for MDR1-selective chemotherapeutics: Primary screen using the drug-selected MDR subline cells KB-V1. KB-V1 MDR cells viability, CellTiter-Glo, 72 h. Potency, µM (doses to about 46.1 µM), hits mostly cytotoxic. 400,000 compounds, 3.4% hits; also: % is scaled to controls: 0 for no effect and ±100 for the full control effect; nearly all actives have a fitted effect of over 60% in size
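Following 72 h at 37 degrees C with compound, KB-V1 cell viability was read by CellTiter-Glo luminescence, medium being phenol-red-free DMEM plus 10% FBS; concentration-response parameters came from normalized, curve-fitted qHTS data.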
* marks the source's active call; other numbers are inactive results; i = inactive; u = inconclusive; x = no result given. Calls follow the shape of the dose curve; as a rule, active = well fitted curve in the direction sought with a large enough effect; inconclusive = small, poorly fitted or top-dose-only effect, or another doubt; inactive = no such curve, though single readings can be large; an effect the other way counts as inactive or inconclusive. Potency is read from the fitted curve at half-maximal effect.

SMILES	MCF10A rereplic	SW480 rereplic	KB-3-1 tox	ELG1 repair inh	KB-V1 cytotox
CC(C)CSC1=NSC2=NC(=O)/C(=C\c3ccccc3)C(=N)N12	15µM*	25%	i	u	i
COc1cccc(NC(=O)Cc2csc(COc3cccc(C)c3)n2)c1	x	x	i	x	i
CC(=O)Nc1ccc(OCC(O)CN2CCN(c3ccc(C)c(Cl)c3)CC2)cc1 (stereo unspecified)	-5%	-11%	i	u	i
CN(C(=S)NC(=O)C1CC1)c1ccc(O)cc1	5%	-1%	i	28%	i
COc1ccc(N(CC(=O)Nc2cc(Cl)ccc2C)S(=O)(=O)c2c(C)n[nH]c2C)cc1	-4%	-1%	9.2µM*	-17%	i
Cc1ccc(Cl)cc1N1CCN(C(=O)C2CCN(S(=O)(=O)c3cccnc3)CC2)CC1	11%	6%	i	0%	u
O=C(Nc1ccc2[nH]c(=O)[nH]c2c1)c1ccc([N+](=O)[O-])o1	5.8µM*	2.9µM*	u	-22%	u
CCOc1ccc(OCC(=O)NCCS(=O)(=O)N2CCN(c3ccccc3)CC2)cc1	x	x	i	x	i
COc1cc2ccccc2cc1C(=O)N/N=C/c1cccnc1	-2%	1%	16µM*	-21%	u
Cc1nnc(SCC(=O)Nc2sccc2C#N)s1	-2%	1%	i	2%	i
NS(=O)(=O)c1cccc(NC(=O)c2cc3ccccc3o2)c1	5%	18µM*	i	u	i
COc1cccc(/C=N/Nc2nc3ccccc3n3cnnc23)c1O	u	u	u	8.2µM*	6.5µM*
COCC(=O)N(CCc1ccc(OC)cc1)Cc1nc2ccccc2c(=O)[nH]1	u	u	i	-3%	i
COC(=O)c1ccccc1NC(=O)CCC(=O)N1CCOc2ccccc21	x	x	i	x	i
Cc1nn(-c2ccccc2)c(C)c1C(=O)OCC(=O)Nc1ccccc1	-1%	-1%	i	u	10µM*
CCNc1nc2c(cnn2C)c(=O)[nH]1	6%	-2%	i	x	i
CC(=O)N1c2ccc(S(=O)(=O)N3CCC(C(=O)NCc4ccccc4Cl)CC3)cc2CC1C (stereo unspecified)	-4%	2%	i	23µM*	i
O=C(N/N=C/c1sc(N2CCOCC2)nc1-c1ccccc1)c1ccc(O)cc1	u	1%	i	u	i
Nc1cc(N)cc(N)c1	x	x	i	x	i
Cn1c(=O)c2c(SCC(=O)NCc3ccco3)nc(-c3ccccc3)nc2n(C)c1=O	x	x	i	x	i
CC(=O)NC12CC3CC(C1)CC(C(=O)Nc1ccc(C)c(S(=O)(=O)N4CCCCCC4)c1)(C3)C2	5%	2%	u	x	21µM*
CCCC(C)C(=O)Nc1nc(C)c(-c2csc(Nc3cc(OC)ccc3OC)n2)s1 (stereo unspecified)	u	1%	u	18µM*	i
CCOC(=O)C1CCN(CC(C)(C)NS(=O)(=O)c2ccc(C)cc2)CC1	0%	-5%	i	u	i
CN(C)/C=C/C(=O)c1ccc(Cl)cc1	18µM*	-1%	i	u	i
CN(C)c1ccc(-c2ccc3ccccc3n2)cc1	x	x	i	x	i
CC1CN(C2=N/C(=C/c3ccc4c(c3)OCO4)C(=O)N2)CC(C)O1 (stereo unspecified)	u	u	i	21µM*	i
